Source: PubChem BioAssay (NCATS)
Inconclusive results are not listed. A number with no mark means an inactive call. Calls come from the whole dose curve; as a rule, active = well fitted activation curve with a large enough effect; inconclusive = small, poorly fitted or top-dose-only effect; inactive = flat fitted curve, though single readings scatter.

Assay: Cellular Toxicity (caspase-3) Hek293 (AID 664);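 note: cells exposed to compound for 16 h at 37 °C before readout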
Conditions: HEK293 caspase-3 activation, DMSO = 0%, 100 µM tamoxifen = 100%; at 92.2 µM (top of the series)
Text: NIH Chemical Genomics Center [NCGC]
NIH Molecular Libraries Screening Centers Network [MLSCN]
National Institutes of Environmental Health Sciences [NIEHS]
National Toxicology Program [NTP]
We have developed a 1536-well cell-based assay for quantitative high throughput screening (qHTS) against a number of cell lines to determine in vitro caspase 3/7 of small molecules. This particular assay uses the Hek 293 cell line which is derived from human embryonic kidney cells.
NCGC Assay Protocol Summary:
The Caspase-Glo 3/7 assay (Promega) is a homogeneous method to measure caspase-3 and caspase-7 activities in cultured cells. The quantitation of caspase 3/7 activity is based on the cleavage of a peptide-aminoluciferin substrate. After caspase cleaves the substrate the free aminoluciferin is liberated and serves as the substrate of luciferase, which generates the light. The luminescent signal is proportional to amount of caspase 3/7 activity present.
Using the Caspase-Glo 3/7 assay, the amount of caspase 3/7 activity was measured in the Hek 293 cell line with complete culture medium following compound treatment for 16 hours. The assay was performed in opaque white 1536-well plates. In the screen, tamoxifen and doxorubicin were used as positive controls. Library compounds were measured for their ability to cause the activation of caspase 3/7 in the cell line, as reflected by an increase in luminescence signal, in a concentration-dependent manner. Data were normalized to the controls for basal activity (DMSO only) and 100% stimulation (100 uM tamoxifen). AC50 values were determined from concentration-response data modeled with the standard Hill equation.
qHTS protocol for caspase 3/7 assay in Hek 293 cells
[Step] [Parameter] [Value] [Description]
2. Time; 5 hr; 37 °C incubation
4. Controls; 23 nL; Tamoxifen 0.23 uM to 100 uM & Doxorubicin 7.0 pM to 100 uM
5. Time; 16 hr; 37 °C incubation
6. Reagent; 5 uL; Caspase-Glo 3/7 reagent
7. Time; 20 min; Room Temperature
8. Detection; Luminescence; Viewlux plate reader
Keywords: caspase 3/7, apoptosis, Hek 293 cell line, luminescence, NTPHTS, NTPHTS_NCGC, NIEHS, EPA, DSSTox, MLSMR, MLSCN, NIH Roadmap, qHTS, NCGC

Structure (SMILES)	caspase-3 activation [%]
C=CCCl	0.123
ClCCOCCCl	-1.83
Clc1ccccc1	0.224
BrCC(Br)C1CCC(Br)C(Br)C1 (stereo not given)	6.64
c1ccc(N=NNc2ccccc2)cc1	-0.924
ClC(Cl)Br	-0.335
CC(C)Br	-2.59
CCOP(=S)(OCC)Oc1nc(Cl)c(Cl)cc1Cl	2.26
ClCC(Cl)Cl	-0.541
Nc1cc(Cl)cc(C(=O)O)c1Cl	-1.19
c1ccc(NNc2ccccc2)cc1	-0.473
CC(C)(C)OOC(=O)c1ccccc1	-1.73
ClCCBr	-0.69
Oc1ccc(Cl)c(Cl)c1Cl	1.72
O=[N+]([O-])c1ccc(O)c([N+](=O)[O-])c1	-5.23
Cc1ccc2c(C)cccc2c1	-1.38
C=COC(C)=O	1.36
c1ccc2c(c1)CCNC2	-0.664
CCBr	2.63
Cc1ccc(N)c(N)c1	8.54

Structure (SMILES)	caspase-3 activation [%]
O=C(O)CBr	2.72
C=CC(=O)OCCN(C)C	-0.126
CCCCOCC1CO1 (stereo not given)	3.87
[C-]1=CC=CC1.[C-]1=CC=CC1.[Cl-].[Cl-].[Ti+4]	3.8
ClCc1ccccc1	1.06
NC1CCC(CC2CCC(N)CC2)CC1 (stereo not given)	-0.935
Cc1ccc(N)cc1C	0.308
Nc1ccc(-c2ccc(N)cc2)cc1	0.43
c1ccc(P(c2ccccc2)c2ccccc2)cc1	-0.936
CC(C)C#N	1.03
O=[N+]([O-])c1ccc(Cl)c(Cl)c1Cl	-0.669
CC(C)(Cl)Cl	0.825
Oc1cccc(Cl)c1	-0.037
O=[N+]([O-])c1cc(Cl)c(Cl)cc1Cl	-4.07
CC(C)(C)C(O)(CCc1ccc(Cl)cc1)Cn1cncn1 (stereo not given)	3.2
CC(C)(Cl)[N+](=O)[O-]	-0.194
CN(C)C(=O)Cl	-0.876
Nc1ccc(Cc2ccc(N)cc2)cc1	0.697
CN(C)c1ccc(N=Nc2ccccc2)cc1	-8.79
Nc1c(Br)cc([N+](=O)[O-])cc1[N+](=O)[O-]	4.97
